Measurements: publication PMC5540273 (PLoS ONE, 2017)

Tested on: EPHA5
Details: concentration: 1 μM, replicates: in singlicate; n = 1
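Also: KINOMEscan kinase panel screen.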

With `Cc1cccc(-c2nc(Nc3cccc(C(N)=O)c3)c3ccccc3n2)n1` [GW876019] as the compound, how does the “%Inh” value read?
Its value is 0%.

Which “%Inh” value does the source give for `CC(C)(C)c1ccc(C(=O)Nc2cn3cc(-c4cccnc4)ccc3n2)cc1` here?
Its value is 13%.

`Clc1cc(Cl)cc(Nc2ccnc(Nc3cc(Cl)cc(Cl)c3)n2)c1` [GSK175726] was tested. Which “%Inh” value did it give?
The value was 0%.

With `COc1ccc(CNC(=O)NC2CCN(c3ccnc(Nc4cc(OC)c(OC)c(OC)c4)n3)C2)cc1` (stereo not shown) [GSK1379748] as the compound, how does the “%Inh” value read?
The value was 0%.

With `Fc1cccc(COc2nnc(-c3ccc4c(c3)CCO4)o2)c1` as the compound, how does the “%Inh” value read?
The value was 0%.

How did the “%Inh” value turn out when `CN1C(=O)C(Nc2ccc(Cl)c(C(=O)O)c2)=C(c2ccc(Cl)cc2)C1=O` [SB-404290] was run?
Its value is 0%.

Which “%Inh” value does the source give for `Cn1cncc1-c1ccc2ncnc(Nc3ccc(OCc4ccccc4)cc3)c2c1` [GW320571] here?
Its value is 2%.

Which “%Inh” value does the source give for `Nc1ncnc2[nH]c(-c3ccccc3)nc12` [AH5015] here?
The value was 0%.

Which “%Inh” value does the source give for `Cc1nnc(-c2ccc3occ(-c4ccc(S(C)=O)cc4)c3c2)[nH]1` (stereo not shown) here?
Its value is 10%.

`Fc1cc(Cl)ccc1Nc1ccnc2cc(I)ccc12` [GW551191] was tested. Which “%Inh” value did it give?
The value was 0%.

How did the “%Inh” value turn out when `CC(C)(C)c1ccc(C(=O)Nc2cn3cc(Cl)ccc3n2)cc1` was run?
The value was 0%.

`C[C@@H]1CCCCN1c1cc(-c2ccc3c(N)n[nH]c3c2)nc(N)n1` [GSK2258759] was tested. Which “%Inh” value did it give?
Its value is 0%.

With `Cc1cccc(-c2nc(Nc3ccc4[nH]ncc4c3)c3ccccc3n2)n1` [GW857175] as the compound, how does the “%Inh” value read?
The value was 0%.

How did the “%Inh” value turn out when `Cc1cccc(-c2cc(Nc3ccncc3)c3ccccc3n2)n1` [GSK223675] was run?
The value was 0%.

Which “%Inh” value does the source give for `COc1cc2nccc(Nc3ccc(NC(=O)c4ccc(C)cc4)c(O)c3)c2cc1OC.Cl` [GW440132] here?
The value was 0%.

For `COc1cc(Nc2nccc(N3CCC(NC(=O)Nc4cc(C)ccc4C)C3)n2)cc(OC)c1OC` (stereo not shown) [GSK1379762], which “%Inh” value is on record?
Its value is 0%.

How did the “%Inh” value turn out when `CSc1nn2c(=O)cc(N3CCOCC3)nc2n1Cc1cccc(C(F)(F)F)c1C` [GSK2363608] was run?
Its value is 0%.

How did the “%Inh” value turn out when `COC(=O)c1c(-c2ccccc2)c2cc(OC)ccc2c(=O)n1Cc1ccccc1` was run?
The value was 1%.

Which “%Inh” value does the source give for `Cc1c(Cn2ccn3c(=O)cc(N4CCOCC4)nc23)cccc1C(F)(F)F` [GSK2289044] here?
The value was 0%.

For `Cl.Oc1ccc(-c2nc(-c3ccccc3)[nH]c2-c2ccncc2)cc1` [SB-428218], which “%Inh” value is on record?
Its value is 0%.

`CC1=C(C(=O)Nc2cc3cn[nH]c3cc2F)C(c2ccc(C(F)(F)F)cc2)CC(=O)N1` (stereo not shown) [GSK429286] was tested. Which “%Inh” value did it give?
Its value is 0%.

Which “%Inh” value does the source give for `CCCc1ccc(S(=O)(=O)NC2CCN(c3ccnc(Nc4ccc(F)cc4)n3)C2)cc1` (stereo not shown) [GSK1379715] here?
Its value is 0%.

Which “%Inh” value does the source give for `Cc1ccc(NC(=O)Nc2cccc(Cl)c2)cc1-c1ccc(C(=O)Nc2ccncc2)cc1` [GSK1398468] here?
Its value is 0%.

`O=S(=O)(c1ccc(-c2ccnc3[nH]ccc23)cc1)N1CCCC1` [GSK846226] was tested. Which “%Inh” value did it give?
The value was 0%.

`Cn1ccc2ncnc(Oc3ccc(NC(=O)Nc4ccccc4)cc3)c21` was tested. Which “%Inh” value did it give?
The value was 0%.

Which “%Inh” value does the source give for `CCn1c(-c2ccccn2)nc2cnccc21` [SB-736398] here?
The value was 0%.

With `CC(=O)Nc1nc2cnc(Nc3cc(NC(=O)c4cccc(CCC#N)c4)ccc3C)nc2s1` as the compound, how does the “%Inh” value read?
Its value is 6%.

How did the “%Inh” value turn out when `Cc1cccc(-c2nc(C)cc(Nc3ccncc3)n2)n1` [GSK257997] was run?
The value was 0%.

Which “%Inh” value does the source give for `CS(=O)(=O)c1ccc(-c2c(-c3ncn[nH]3)sc(N3CCOCC3)c2C#N)cc1` here?
The value was 27%.

Which “%Inh” value does the source give for `O=C(O)COc1ncnc2cc(-c3ccc4[nH]ncc4c3)sc12` here?
Its value is 42%.

Which “%Inh” value does the source give for `Cc1c(O)cccc1Nc1ccnc2ccc(C(F)(F)F)cc12.Cl` [GW466413] here?
The value was 0%.

`O=C(Nc1ccc2c(c1)OCO2)NC1CCN(c2ccnc(Nc3ccc(F)cc3)n2)C1` (stereo not shown) [GSK1379724] was tested. Which “%Inh” value did it give?
The value was 0%.

How did the “%Inh” value turn out when `Cl.c1ccc(-c2n[nH]cc2-c2ccnc(-c3ccc(CN4CCOCC4)cc3)c2)nc1` [GW776245] was run?
The value was 11%.

For `Cc1ccc(NC(=O)Nc2cc(C(C)(C)C)nn2-c2ccccc2)cc1` [GSK1014915], which “%Inh” value is on record?
Its value is 0%.
